# Measurements as given in PubChem BioAssay (NCATS).
# Results filed as inconclusive are left out. Where a call stands in place of a potency, no number is given. Activity calls are given as the source filed them. The call rests on the fitted dose curve; in most records, active means well fitted inhibition curve with a large enough effect; inconclusive means small, poorly fitted or top-dose-only effect; inactive means flat fitted curve, though single readings scatter.
# Columns and labels:
# Assay in all cases: qHTS profiling for inhibitors of Plasmodium falciparum proliferation (AID 504749); further: nearly all actives have a fitted effect of over 60% in size
# Details in all cases: P. falciparum in erythrocytes, SYBR Green DNA, 72 h; series mostly up to 28.7 µM
# CP250 = system: CP250
# Outline: (§1)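 SYBR Green fluorescence (ex 485 nm, em 535 nm) reports parasite DNA after 72 h compound exposure of infected red cells at 0.3% parasitemia, 2.5% hematocrit; signal normalized to 0.29 uM artemisinin and vehicle wells.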
# CP252 = system: CP252
# Outline: as §1
# CP256 = system: CP256
# Outline: as §1
# CP260 = system: CP260
# Outline: as §1
# CP262 = system: CP262
# Outline: as §1
# CP265 = system: CP265
# Outline: as §1
# CP266 = system: CP266
# Outline: as §1
# CP268 = system: CP268
# Outline: as §1
# CP269 = system: CP269
# Outline: as §1
# CP286 = system: CP286
# Outline: as §1
# Potency means the concentration at half of the fitted maximal effect.
Structure (SMILES),Potency (CP250),Potency (CP252),Potency (CP256),Potency (CP260),Potency (CP262),Potency (CP265),Potency (CP266),Potency (CP268),Potency (CP269),Potency (CP286)
CCOC(=O)[C@@H](N)CS,inactive,inactive,inactive,inactive,inactive,inactive,inactive,inactive,inactive,inactive
Oc1cc(O)cc(O)c1,inactive,inactive,inactive,inactive,inactive,inactive,inactive,inactive,inactive,inactive
OCC1(CO)COC(C(Cl)(Cl)Cl)OC1,inactive,inactive,inactive,inactive,inactive,inactive,inactive,inactive,inactive,inactive
O=C(O)c1cc(N=Nc2ccc(O)c(C(=O)O)c2)ccc1O,inactive,inactive,inactive,inactive,inactive,inactive,inactive,inactive,inactive,–
CCCCCCCCCCCCCCCCCC(=O)OC[C@@H](O)[C@H]1OC[C@H](O)[C@H]1O,inactive,inactive,inactive,inactive,inactive,inactive,inactive,inactive,inactive,inactive
O=C(O)c1ccc(NC(=O)[C@H](Cc2ccc(O)cc2)NC(=O)c2ccccc2)cc1,inactive,inactive,inactive,inactive,inactive,inactive,inactive,inactive,inactive,inactive
CN1C(C(=O)Nc2ccccn2)C(=O)c2sc(Cl)cc2S1(=O)=O (centres undefined),inactive,inactive,inactive,inactive,inactive,inactive,inactive,inactive,inactive,inactive
CCCC(=O)O,inactive,inactive,inactive,inactive,inactive,inactive,inactive,inactive,inactive,inactive
CCCCCCCCCCCCCC(=O)OCC(COP(=O)([O-])OCC[N+](C)(C)C)OC(=O)CCCCCCCCCCCCC (centres undefined),inactive,inactive,inactive,inactive,inactive,inactive,inactive,inactive,inactive,inactive
CC(C)=CCC/C(C)=C/CC/C(C)=C/CC/C=C(\C)CC/C=C(\C)CCC=C(C)C,inactive,inactive,inactive,inactive,inactive,inactive,inactive,inactive,inactive,inactive
CC(C)CCCC(C)NC(C)C (centres undefined),inactive,inactive,inactive,inactive,inactive,inactive,inactive,inactive,inactive,inactive
CC1CCCCN1CCCOC(=O)c1ccccc1 (centres undefined),inactive,inactive,inactive,inactive,inactive,inactive,inactive,inactive,inactive,inactive
O=C(OCc1ccccc1)c1ccc(O)cc1,inactive,inactive,inactive,inactive,inactive,inactive,inactive,inactive,inactive,inactive
CC(C)(C)c1ccc2c(S(=O)(=O)O)c(C(C)(C)C)ccc2c1,inactive,inactive,inactive,inactive,inactive,inactive,inactive,inactive,inactive,inactive
CN1C(=O)OC(C)(C)C1=O,inactive,inactive,inactive,inactive,inactive,inactive,inactive,inactive,inactive,inactive
NCC(O)CC(=O)O (centres undefined),inactive,inactive,inactive,inactive,inactive,inactive,inactive,inactive,inactive,inactive
CCCCCCCCCCCCOCCCN,inactive,inactive,inactive,inactive,inactive,inactive,inactive,inactive,inactive,inactive
O=C(NCCNCC(O)COc1ccc(O)cc1)N1CCOCC1 (centres undefined),inactive,inactive,inactive,inactive,inactive,inactive,inactive,inactive,inactive,inactive
C=CC(C)(O)CC/C=C(\C)CCC=C(C)C (centres undefined),inactive,inactive,inactive,inactive,inactive,inactive,inactive,inactive,inactive,inactive
C=CC[C@@H]1/C=C(\C)C[C@H](C)C[C@H](OC)[C@H]2O[C@@](O)(C(=O)C(=O)N3CCCC[C@H]3C(=O)O[C@H](/C(C)=C/[C@@H]3CC[C@@H](O)[C@H](OC)C3)[C@H](C)[C@@H](O)CC1=O)[C@H](C)C[C@@H]2OC,0.891 µM (active),1 µM (active),0.708 µM (active),0.794 µM (active),4.26 µM (active),0.631 µM (active),8.49 µM (active),0.849 µM (active),3.79 µM (active),1 µM (active)
CC(C)O,inactive,inactive,inactive,inactive,inactive,inactive,inactive,inactive,inactive,inactive
COC(=O)CC[C@H](N)C(=O)O,inactive,inactive,inactive,inactive,inactive,inactive,inactive,inactive,inactive,inactive
OC/C=C/c1ccccc1,inactive,inactive,inactive,inactive,inactive,inactive,inactive,inactive,inactive,inactive
